Assay results published in the supplement of paper PMC10849652.
Targets with a hit are over-represented here; the source holds about 8,800 in all. About 0.5% of all pairs of compound and target were hits. Unmarked numbers belong to inactive results.

Columns and labels:
Assay in all cases: log2 fold change, soluble protein after heating vs DMSO (PISA); higher = thermal stabilisation; K562 lysate, 10 uM; active = over 0.2 and 3.5 SD of the protein, either way, in both replicates (recomputed)
[1] = compound: Cc1cn(-c2cc(NC(=O)c3ccc(C)c(Nc4nccc(-c5cccnc5)n4)c3)cc(C(F)(F)F)c2)cn1 [nilotinib]
Outline: (§1)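 Quantification was by TMTpro 16plex LC-MS/MS with equalised channel sums, applied to the supernatant after 21,000xg for 90 min. Samples were crude K562 extract at 1 mg/mL protein in PBS pH 7.4 with 1 mM MgCl2, treated with 10 μM compound for 30 min, heated for 3 min across 48°C-58°C, pooled and brought to 0.5% NP-40 at 4°C. Values are log-two fold changes in thermal stability relative to solvent controls, from duplicates.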

[2] = compound: Cc1nc(Nc2n[nH]c3c2CN(C(=O)N[C@H](CN(C)C)c2ccccc2)C3(C)C)c2sccc2n1
Outline: as §1

[3] = compound: Cc1nc(Nc2ncc(C(=O)Nc3c(C)cccc3Cl)s2)cc(N2CCN(CCO)CC2)n1 [dasatinib]
Outline: as §1

[4] = compound: Cc1ncc(-c2ccnc(Nc3ccc(S(C)(=O)=O)cc3)n2)n1C(C)C
Outline: as §1

[5] = compound: Cn1cc(-c2ccc3c(c2)CCN3C(=O)Cc2cccc(C(F)(F)F)c2)c2c(N)ncnc21
Outline: as §1

[6] = compound: Cn1cc(CNCC2CCN(c3ncc(C(=O)NO)cn3)CC2)c2ccccc21 [quisinostat]
Outline: as §1

[7] = compound: Cn1cncc1[C@@](N)(c1ccc(Cl)cc1)c1ccc2c(c1)c(-c1cccc(Cl)c1)cc(=O)n2C [tipifarnib]
Outline: as §1

[8] = compound: NC(=O)Nc1cc(-c2cccc(F)c2)sc1C(=O)N[C@H]1CCCNC1
Outline: as §1

[9] = compound: NC(=O)c1cnc(N[C@@H]2CCCC[C@@H]2N)nc1Nc1cccc(-n2nccn2)c1
Outline: as §1

[10] = compound: NC1(c2ccc(-c3nc4ccn5c(=O)[nH]nc5c4cc3-c3ccccc3)cc2)CCC1
Outline: as §1

[11] = compound: NCC(=O)Nc1ccc(-n2nc(C(F)(F)F)cc2-c2ccc3c(ccc4ccccc43)c2)cc1
Outline: as §1

[12] = compound: O=C(CCCCCCC(=O)Nc1ccccc1)NO [vorinostat]
Outline: as §1

[13] = compound: O=C(O)c1ccc2c(c1)nc(Nc1cccc(Cl)c1)c1ccncc12 [silmitasertib]
Outline: as §1

[14] = compound: O=C1NC(=O)C(c2cnc3ccccn23)=C1c1cn2c3c(cc(F)cc13)CN(C(=O)N1CCCCC1)CC2
Outline: as §1

[15] = compound: c1cn2cc(-c3ccc4cn[nH]c4c3)nc(Nc3ccc(N4CCOCC4)cc3)c2n1 [entospletinib]
Outline: as §1

Chain of UniProt Q14CS0 (Q14CS0 whole entry, looked up): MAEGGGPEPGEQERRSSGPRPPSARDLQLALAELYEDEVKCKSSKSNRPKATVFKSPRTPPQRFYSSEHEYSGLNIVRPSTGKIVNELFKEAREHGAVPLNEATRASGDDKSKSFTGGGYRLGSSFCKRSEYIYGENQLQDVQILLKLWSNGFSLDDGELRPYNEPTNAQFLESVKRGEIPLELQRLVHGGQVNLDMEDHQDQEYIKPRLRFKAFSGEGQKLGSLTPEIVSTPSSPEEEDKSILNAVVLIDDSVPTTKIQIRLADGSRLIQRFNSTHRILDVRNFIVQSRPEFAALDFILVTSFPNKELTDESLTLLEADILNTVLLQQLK
Chain of UniProt Q8IZ69 (Q8IZ69 whole entry, looked up): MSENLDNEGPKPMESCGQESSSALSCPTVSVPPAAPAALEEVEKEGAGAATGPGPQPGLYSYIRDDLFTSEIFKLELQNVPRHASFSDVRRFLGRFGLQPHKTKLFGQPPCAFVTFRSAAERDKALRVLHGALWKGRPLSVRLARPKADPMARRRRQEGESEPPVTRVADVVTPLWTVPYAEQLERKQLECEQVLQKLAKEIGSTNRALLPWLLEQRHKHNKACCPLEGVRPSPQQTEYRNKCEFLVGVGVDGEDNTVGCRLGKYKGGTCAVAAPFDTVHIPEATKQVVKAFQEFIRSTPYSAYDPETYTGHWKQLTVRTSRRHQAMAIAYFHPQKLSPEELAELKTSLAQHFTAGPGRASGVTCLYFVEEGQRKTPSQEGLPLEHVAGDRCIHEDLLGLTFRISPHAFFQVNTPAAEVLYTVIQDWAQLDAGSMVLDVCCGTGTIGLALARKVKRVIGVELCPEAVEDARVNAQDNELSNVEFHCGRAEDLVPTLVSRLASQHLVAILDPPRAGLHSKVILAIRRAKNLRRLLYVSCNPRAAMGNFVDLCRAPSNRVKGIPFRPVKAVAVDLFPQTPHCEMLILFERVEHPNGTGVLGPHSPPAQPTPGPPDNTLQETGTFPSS
Chain of UniProt O43399 (O43399 whole entry, looked up): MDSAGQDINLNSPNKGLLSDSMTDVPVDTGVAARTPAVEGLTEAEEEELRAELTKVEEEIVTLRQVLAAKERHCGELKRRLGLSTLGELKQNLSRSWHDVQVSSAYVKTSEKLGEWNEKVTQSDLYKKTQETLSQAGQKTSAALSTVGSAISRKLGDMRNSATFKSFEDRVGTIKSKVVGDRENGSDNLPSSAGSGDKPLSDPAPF
Chain of UniProt Q9H6P5 (Q9H6P5 whole entry, looked up): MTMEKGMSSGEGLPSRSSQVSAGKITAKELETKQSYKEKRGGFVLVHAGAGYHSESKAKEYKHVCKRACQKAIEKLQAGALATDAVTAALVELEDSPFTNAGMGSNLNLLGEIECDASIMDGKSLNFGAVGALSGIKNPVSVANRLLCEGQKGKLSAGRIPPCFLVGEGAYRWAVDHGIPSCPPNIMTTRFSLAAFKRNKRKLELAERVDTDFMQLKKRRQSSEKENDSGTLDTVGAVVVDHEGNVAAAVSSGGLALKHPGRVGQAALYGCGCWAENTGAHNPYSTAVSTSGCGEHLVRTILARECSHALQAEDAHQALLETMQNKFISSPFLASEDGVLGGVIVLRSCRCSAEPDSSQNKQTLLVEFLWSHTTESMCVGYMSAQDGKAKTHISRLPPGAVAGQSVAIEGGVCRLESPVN
Chain of UniProt P15884 (P15884 whole entry, looked up): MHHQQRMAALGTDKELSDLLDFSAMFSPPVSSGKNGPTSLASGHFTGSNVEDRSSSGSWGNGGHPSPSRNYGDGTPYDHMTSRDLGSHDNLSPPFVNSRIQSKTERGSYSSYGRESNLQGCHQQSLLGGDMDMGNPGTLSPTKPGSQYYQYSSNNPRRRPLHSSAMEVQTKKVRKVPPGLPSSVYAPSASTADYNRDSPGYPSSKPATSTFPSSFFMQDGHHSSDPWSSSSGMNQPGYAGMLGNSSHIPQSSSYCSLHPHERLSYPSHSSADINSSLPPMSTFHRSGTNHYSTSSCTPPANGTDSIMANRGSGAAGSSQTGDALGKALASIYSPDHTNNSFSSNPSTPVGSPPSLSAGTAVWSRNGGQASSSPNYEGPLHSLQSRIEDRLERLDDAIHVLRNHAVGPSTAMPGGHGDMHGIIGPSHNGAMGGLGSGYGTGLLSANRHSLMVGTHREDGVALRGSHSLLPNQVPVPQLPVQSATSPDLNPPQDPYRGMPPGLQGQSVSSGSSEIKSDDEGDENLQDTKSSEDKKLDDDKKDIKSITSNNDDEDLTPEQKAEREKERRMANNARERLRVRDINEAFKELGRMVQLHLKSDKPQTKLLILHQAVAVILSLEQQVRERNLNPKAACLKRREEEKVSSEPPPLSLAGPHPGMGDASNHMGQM
Chain of UniProt Q9H4B7 (Q9H4B7 whole entry, looked up): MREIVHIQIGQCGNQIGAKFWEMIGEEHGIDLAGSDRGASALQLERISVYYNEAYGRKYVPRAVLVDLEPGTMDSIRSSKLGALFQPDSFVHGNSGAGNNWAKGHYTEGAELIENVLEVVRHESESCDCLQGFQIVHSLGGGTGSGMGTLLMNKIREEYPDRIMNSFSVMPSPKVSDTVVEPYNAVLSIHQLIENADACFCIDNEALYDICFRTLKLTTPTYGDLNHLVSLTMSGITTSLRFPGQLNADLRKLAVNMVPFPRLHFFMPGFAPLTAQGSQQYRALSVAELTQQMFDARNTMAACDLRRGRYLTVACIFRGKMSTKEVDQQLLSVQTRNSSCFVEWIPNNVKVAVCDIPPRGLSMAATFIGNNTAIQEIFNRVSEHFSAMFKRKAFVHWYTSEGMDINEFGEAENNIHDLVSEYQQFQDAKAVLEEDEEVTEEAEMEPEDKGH
Chain of UniProt Q9UBB9 (Q9UBB9 whole entry, looked up): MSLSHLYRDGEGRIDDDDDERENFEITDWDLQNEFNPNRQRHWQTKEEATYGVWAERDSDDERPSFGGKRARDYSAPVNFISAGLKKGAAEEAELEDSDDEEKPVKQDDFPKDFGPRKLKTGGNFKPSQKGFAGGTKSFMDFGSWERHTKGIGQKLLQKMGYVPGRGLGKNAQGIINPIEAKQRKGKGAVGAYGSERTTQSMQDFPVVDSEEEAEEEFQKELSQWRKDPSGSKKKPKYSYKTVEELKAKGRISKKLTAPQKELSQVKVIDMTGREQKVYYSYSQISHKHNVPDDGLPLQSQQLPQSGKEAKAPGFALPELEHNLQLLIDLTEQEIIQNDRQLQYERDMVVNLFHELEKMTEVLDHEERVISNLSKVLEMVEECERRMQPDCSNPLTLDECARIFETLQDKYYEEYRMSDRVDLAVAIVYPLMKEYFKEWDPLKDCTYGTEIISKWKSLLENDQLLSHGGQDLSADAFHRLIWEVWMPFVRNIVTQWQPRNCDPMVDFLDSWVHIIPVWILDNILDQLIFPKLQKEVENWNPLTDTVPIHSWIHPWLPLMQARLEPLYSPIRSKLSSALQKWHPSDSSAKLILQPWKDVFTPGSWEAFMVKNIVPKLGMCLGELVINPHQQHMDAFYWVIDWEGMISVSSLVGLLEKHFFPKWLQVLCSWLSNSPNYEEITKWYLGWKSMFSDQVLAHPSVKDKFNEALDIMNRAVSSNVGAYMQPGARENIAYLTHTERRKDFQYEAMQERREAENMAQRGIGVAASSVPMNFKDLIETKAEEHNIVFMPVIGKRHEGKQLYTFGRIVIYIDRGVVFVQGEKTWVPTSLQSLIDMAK
Chain of UniProt Q96RT8 (Q96RT8 whole entry, looked up): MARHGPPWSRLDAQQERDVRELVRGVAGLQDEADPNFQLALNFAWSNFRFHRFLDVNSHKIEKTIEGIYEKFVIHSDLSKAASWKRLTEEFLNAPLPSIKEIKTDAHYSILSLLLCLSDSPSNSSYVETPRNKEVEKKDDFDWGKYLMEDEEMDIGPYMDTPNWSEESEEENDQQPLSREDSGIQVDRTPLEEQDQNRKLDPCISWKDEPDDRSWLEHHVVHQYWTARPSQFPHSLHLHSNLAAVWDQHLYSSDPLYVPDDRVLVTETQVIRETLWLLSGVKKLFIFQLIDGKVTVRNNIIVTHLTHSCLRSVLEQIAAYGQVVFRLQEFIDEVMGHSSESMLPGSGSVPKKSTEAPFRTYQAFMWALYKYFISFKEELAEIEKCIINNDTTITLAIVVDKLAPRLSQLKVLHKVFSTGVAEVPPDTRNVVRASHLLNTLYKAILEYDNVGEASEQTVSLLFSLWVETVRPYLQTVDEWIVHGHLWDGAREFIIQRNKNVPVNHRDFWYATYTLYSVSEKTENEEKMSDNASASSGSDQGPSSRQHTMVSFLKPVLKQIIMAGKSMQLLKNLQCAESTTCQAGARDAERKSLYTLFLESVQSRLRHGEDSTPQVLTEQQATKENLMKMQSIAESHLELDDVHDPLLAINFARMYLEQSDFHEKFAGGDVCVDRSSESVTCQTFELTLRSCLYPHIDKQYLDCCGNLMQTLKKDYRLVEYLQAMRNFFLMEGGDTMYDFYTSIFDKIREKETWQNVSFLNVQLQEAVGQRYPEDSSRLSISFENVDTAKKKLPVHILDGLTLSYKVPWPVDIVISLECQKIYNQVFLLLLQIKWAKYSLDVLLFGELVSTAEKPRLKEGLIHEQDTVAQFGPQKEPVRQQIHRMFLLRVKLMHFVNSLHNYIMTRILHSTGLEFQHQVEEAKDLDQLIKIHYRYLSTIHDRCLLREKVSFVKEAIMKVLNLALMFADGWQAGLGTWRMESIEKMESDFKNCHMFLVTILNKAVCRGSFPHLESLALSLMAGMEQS
Chain of UniProt P09493 (P09493 whole entry, looked up): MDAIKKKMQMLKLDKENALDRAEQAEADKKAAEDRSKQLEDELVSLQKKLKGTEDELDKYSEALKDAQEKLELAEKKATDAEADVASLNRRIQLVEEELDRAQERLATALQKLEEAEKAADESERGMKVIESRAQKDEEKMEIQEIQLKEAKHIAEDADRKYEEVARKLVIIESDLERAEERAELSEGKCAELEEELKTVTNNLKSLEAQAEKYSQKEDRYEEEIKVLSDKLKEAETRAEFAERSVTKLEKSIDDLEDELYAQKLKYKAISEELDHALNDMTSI

Target	log2 fold change [1]	log2 fold change [2]	log2 fold change [3]	log2 fold change [4]	log2 fold change [5]	log2 fold change [6]	log2 fold change [7]	log2 fold change [8]	log2 fold change [9]	log2 fold change [10]	log2 fold change [11]	log2 fold change [12]	log2 fold change [13]	log2 fold change [14]	log2 fold change [15]
TLE3 isoform 4 (UniProt Q04726)	0.011	0.053	-0.002	0.001	-0.038	0.008	-0.003	0.012	0.001	-0.003	0.011	0.047	-0.052	-0.018	-0.009
TBC1D2B (UniProt Q9UPU7)	-0.019	0.038	-0.008	-0.07	0.055	0.007	-0.087	0.007	-0.021	0.006	-0.007	-0.249 (active)	0.049	-0.047	-0.061
U2AF1L5 (UniProt P0DN76)	-0.033	0.061	-0.012	0.077	0.026	–	-0.01	–	0.009	-0.022	–	-0.363	-0.069	–	0.016
TXNRD2 (UniProt Q9NNW7)	0.063	0.008	0.039	0.071	0.015	-0.017	-0.005	-0.023	-0.006	-0.05	-0.016	0.125	-0.025	0.029	0.023
TPM1 isoform 4 (UniProt P09493)	0.02	0	0.004	-0.031	0.004	0.023	-0.008	-0.016	-0.018	-0.019	-0.053	0.052	-0.03	-0.041	0.006
TUBGCP5 (UniProt Q96RT8)	0.024	0.04	0.119	0.048	-0.094	0.203	0.012	0.077	-0.68 (active)	–	-0.029	–	–	0.042	-0.105
TPM3 isoform 2 (UniProt P06753)	-0.048	0.019	0.012	-0.005	0.014	0.14	0.06	-0.024	-0.003	0.047	-0.032	0.048	0.011	-0.047	-0.029
TUBB1 (UniProt Q9H4B7)	0.095	-0.013	-0.043	-0.004	0.002	0.079	0.03	0.009	-0.006	-0.019	-0.038	-0.326 (active)	-0.003	0.033	0.011
TRMT2A (UniProt Q8IZ69)	-0.034	-0.011	-0.018	-0.011	0.013	-0.023	-0.007	0.016	-0.002	-0.012	-0.012	-0.366 (active)	0.034	-0.007	0.002
TTC38 (UniProt Q5R3I4)	0.02	0.016	0.029	0.059	-0.003	0.293 (active)	0.026	-0.036	0.015	0.029	0.017	-0.044	-0.014	-0.022	0.029
UBXN2B (UniProt Q14CS0)	-0.04	-0.068	0.08	-0.208	-0.099	–	0.021	–	-0.024	-0.06	0.095	0.085	0.053	–	-0.032
TCF4 (UniProt P15884)	-0.004	-0.139	0.077	-0.057	0.01	0.161	-0.147	0.064	0.016	–	–	–	–	0.078	-0.074
TK1 (UniProt K7ERV3)	-0.024	-0.134	-0.114	0.086	0.02	-0.059	0.059	0.122	–	-0.016	-0.018	0.086	0.01	-0.014	-0.013
TFIP11 (UniProt Q9UBB9)	0.004	0.003	-0.059	0.035	0.01	-0.067	-0.005	0.048	0	-0.004	-0.001	-0.06	0.013	0.001	0.067
TTI1 (UniProt O43156)	-0.007	0.004	0.005	0.001	0.016	-0.047	-0.015	-0.003	0.01	-0.001	-0.037	-0.452 (active)	0.089	-0.019	-0.017
TUBGCP3 (UniProt Q96CW5)	-0.031	0.029	-0.038	0.043	0.038	-0.083	-0.023	0.009	0.002	0.012	-0.014	-0.459 (active)	-0.014	0.019	-0.003
TSPAN3 (UniProt O60637)	0.004	-0.003	0.118	-0.199	0.033	–	-0.032	–	-0.098	0.015	-0.124	0.105	-0.056	–	-0.005
TASP1 (UniProt Q9H6P5)	-0.319	-0.062	-0.124	0.077	-0.003	-0.094	0.089	0.046	-0.053	-0.056	–	0.481 (active)	-0.018	0.029	0.21
UBAP2L isoform 1 (UniProt Q14157)	-0.03	-0.081	–	0.09	–	0.613	-0.067	0.081	–	–	–	–	–	0.088	–
TUBB4A (UniProt M0QYM7)	-0.029	-0.009	–	0.039	–	-0.116	0.013	0.107	-0.048	0.126	0.128	-0.431	0.01	-0.062	0.032
TPD52L2 isoform 3 (UniProt O43399)	0.055	0.035	–	0.008	–	–	0.134	–	–	0.074	–	0.258	-0.058	–	–
